In all, about 320,000 compounds went through this assay and about 1,300 (0.41%) were called active. Another 3% or so got no clear call; they are omitted. How the calls were made is not given here. Not all results are given here. Entries with a potency or affinity are not part of this list.
experiment: growth inhibition of non-replicating M. tuberculosis (AID 488890); conditions: Mycobacterium tuberculosis non-replicating, at 25 µM, stronger effect = higher value;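 further: plate controls were DMSO cells for no effect and high antibiotic wells for full effect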

Compound	inhibition
CC1=C(C(=O)c2ccccc2)C(c2ccc(N3CCOCC3)cc2)NC(=O)N1 (stereo not given)	13.5%
COc1ccc(OC)c(S(=O)(=O)N2CCCC(C(=O)N3CCOCC3)C2)c1 (stereo not given)	-3.68%
CN1CCN(C(=S)NC(=O)/C=C/c2ccccc2Cl)CC1	-10.3%
Cc1nc(C(=O)NCC(=O)c2ccc(Cl)cc2)c(C(F)(F)F)o1	75%
O=C(CCNC(=O)Cn1ccc2ccccc2c1=O)NCc1ccc(F)cc1Cl	-3.09%
NC(=O)CCC(NS(=O)(=O)c1ccc(Cl)cc1)C(=O)NCc1ccc(Cl)cc1 (stereo not given)	0.33%
Cc1cccc(-n2c(-c3ccc(Br)o3)n[nH]c2=S)c1	-15%
COc1cc(CNC2CCCC2)cc(Cl)c1OCc1ccccc1F	78.7%
COc1cc(CNCc2ccccc2)cc(Cl)c1OC	-13.6%
COc1cc(CNC2CCCC2)cc(Br)c1OCC(=O)Nc1ccccc1C	45.5%
COc1cc(CNC2CCCCCCC2)cc(Cl)c1OC	9.81%
CCOc1cccc(CNCCO)c1OCc1ccc(Cl)cc1Cl	42.6%
CCOc1cc(CNCCc2ccc(S(N)(=O)=O)cc2)cc(Cl)c1OCc1ccccc1	73%
CCCCNCc1cc(Br)c(OCC(=O)NCc2ccccc2)c(OC)c1	68.2%
OCCNCc1ccc(OCc2ccc(Cl)cc2Cl)cc1	61.3%
COc1ccc(-c2n[nH]c(=S)n2-c2ccc(C)cc2C)cc1	-17.9%
Cc1ccc(S(=O)(=O)CCc2nnc(N)s2)cc1C	4.5%
Cc1oc(-c2ccccc2F)nc1CSCC(=O)NC1CC1	-0.31%
Cc1c(CC(=O)O)c(=O)oc2c(C)c(OCc3ccccc3)ccc12	-3.08%
CCN(CC(=O)Nc1cccc(C(C)=O)c1)S(=O)(=O)c1ccccc1	-4.85%
O=C(c1cccnc1)N1CCN(S(=O)(=O)c2ccc3ccccc3c2)CC1	9.44%
CC(NC(=O)CN1C(=O)NC2(CCCC2)C1=O)c1ccc2ccccc2c1 (stereo not given)	9.54%
CCN1CCC(NCCc2ccc(F)cc2)CC1	-11.9%

Compound	inhibition
CN(C(=O)c1ccc2c(Cl)c3c(nc2c1)CCC3)c1ccccc1	32.3%
Cc1ccc(N(CC(=O)Nc2c(C)n(C)n(-c3ccccc3)c2=O)S(C)(=O)=O)c(C)c1	-0.1%
O=P(O)(O)COc1ccccc1P(=O)(c1ccccc1)c1ccccc1	-12.2%
Cc1noc(C)c1COC(=O)COc1cccc2c1OC(C)(C)C2	39.2%
Cc1noc(C)c1COC(=O)COc1ccc(C#N)cc1	38.3%
O=C(Nc1ccc(N2CCN(C(=O)c3cccs3)CC2)c(Cl)c1)c1ccco1	9.48%
O=C(Nc1ccc(N2CCN(C(=O)c3ccco3)CC2)cc1)c1cccs1	38.8%
O=C(Nc1cccc(S(=O)(=O)N2CCCCCC2)c1)C1CCC1	-14%
CCc1ccc(NC(=O)Nc2cccc(OC)c2)cc1	60.4%
COc1ccc(OCC(=O)NNC(=O)C(=O)Nc2ccc(C)cc2)cc1	7.2%
COc1ccc(OCC(=O)NNC(=O)C(=O)Nc2ccccc2)cc1	75.3%
COC(=O)c1ccc(NC(=O)c2cccc(OC)c2)cc1	27.8%
COc1ccc(NC(=O)C(=O)NNC(=O)COc2ccc(OC)cc2)cc1	6.66%
CCc1ccc(NC(=O)COc2cccc(-n3cnnn3)c2)cc1	23.8%
CCCC(c1nnnn1Cc1ccco1)N1CCC(C(N)=O)CC1 (stereo not given)	-17.6%
Cc1ccc(CN2CCSc3ccc(C(=O)NCc4ccccn4)cc32)cc1	29.8%
CC(=O)Nc1cccc(NC(=O)c2cc(-c3cccnc3)nc3ccc(Cl)cc23)c1	14.7%
CCc1ccc(N(CC(=O)NCc2ccco2)C(=O)CCC(=O)Nc2ccccn2)cc1	-13.9%
CCC(C)c1ccc(O)c(NC(=O)c2cccnc2)c1 (stereo not given)	5.33%
CCC(C)c1ccc(O)c(N)c1 (stereo not given)	1.15%
CC(C)CN(C(=O)COC(=O)C1=COCCO1)c1c(N)n(Cc2ccccc2)c(=O)[nH]c1=O	0.83%
O=C(CC1SC(N2CCOCC2)=NC1=O)Nc1cccc(C(F)(F)F)c1 (stereo not given)	9.06%
COc1cccc(NC(=O)CCN2C(=O)c3ccc([N+](=O)[O-])cc3C2=O)c1	-4.23%

Compound	inhibition
C=CCN1C(=O)C(CC(=O)Nc2ccccc2)S/C1=N/c1nccs1 (stereo not given)	-1.19%
Cc1cc(=O)[nH]c(N2CCCC2)n1	-4.14%
Cc1cc(C)n(-c2nnc(C)c(=O)[nH]2)n1	1.82%
CCc1c(C)nc(SCc2cccnc2)[nH]c1=O	-9.77%
Cc1nn(-c2cccc3cccnc23)c(=O)c2ccccc12	0.08%
O=C(Cc1ccc([N+](=O)[O-])cc1)N1CCCCCC1	5.47%
O=C(c1ccc(Oc2ccc([N+](=O)[O-])cc2)cc1)N1CCCCCC1	65.4%
Cc1ccccc1NC(=O)c1cccc(S(=O)(=O)N2CCOCC2)c1	-10.8%
c1csc(CN2CCOCC2)c1	-3.64%
OC(C#CCN1CCCC1)c1ccccc1 (stereo not given)	-3.04%
COc1cc(C(=S)N2CCN(C(c3ccccc3)c3ccccc3)CC2)cc(OC)c1O	12.6%
CCCc1cc(=O)oc2c(C)c(OCC(=O)N3CCC[C@@H]3C(=O)O)ccc12	-11.2%
CCOC(=O)/C(=N\Nc1cc(Cl)ccc1Cl)N1CCN(CC)CC1	46%
COc1ccc(CN2C(=O)C(O)(CC(=O)c3ccc4c(c3)OCO4)c3ccccc32)cc1OC (stereo not given)	12.6%
Cc1[nH]c2ccccc2c1C(=O)NS(=O)(=O)Nc1ccc(F)cc1	-2.71%
COc1ccccc1Oc1ccc(NC(=O)Cc2ccccc2)cc1	19.6%
O=c1ccc(=O)n(-c2ccccc2)[nH]1	20%
O=c1[nH][nH]c(=O)n1-c1ccccc1	-3.31%
CCOC(=O)c1cn(Cc2ccc(C)cc2)nn1	75.3%
CCOC(=O)c1cn(Cc2ccccc2)nn1	74.6%
CCc1nnc(NC(=O)CSc2nncc(=O)n2N)s1	-12.3%
Cn1cnnc1SCCNS(=O)(=O)c1ccccc1	2.23%
CCOC(=O)c1c(C)[nH]c(C(=O)OCC(=O)NCc2ccc(C)cc2)c1C	-10.5%

Compound	inhibition
C/C(CC(=O)Nc1ccc(N(C)C)cc1)=N\NC(=O)c1ccc(F)cc1	8.75%
C/C(CC(=O)Nc1ccc(N(C)C)cc1)=N\NC(=O)c1ccc(Cl)cc1	8%
Cc1cc(C)c(S(=O)(=O)NCC(=O)NCc2ccco2)c(C)c1	0.05%
COC1C(C)=C(C)C(=O)N1Cc1ccccc1 (stereo not given)	-5.86%
C/C(=N\O)c1ccc(Cl)cc1Cl	1.76%
C/C(=N\O)c1cc(Cl)cc(Cl)c1O	19%
CCCCC(=O)N=c1sc2cc(S(C)(=O)=O)ccc2n1C	-0.02%
CS(=O)(=O)c1ccccc1-c1nnc(NC(=O)c2ccc3ncsc3c2)o1	10.1%
O=C(Nc1nnc(-c2ccccc2)o1)c1cc(Cl)sc1Cl	9.95%
COC(=O)c1ccc(C(=O)Nc2nnc(-c3cccnc3)o2)cc1	7.58%
COc1cccc(C(=O)Nc2cccc(-c3nnc(-c4ccccc4)o3)c2)c1	-7.83%
O=C(Nc1ccc(F)cc1)c1cc(Cl)sc1Cl	70.7%
O=C(Nc1nnc(-c2ccc(F)cc2)o1)c1cccc([N+](=O)[O-])c1	-8.79%
O=C(Nc1nnc(-c2cccnc2)o1)c1ccccc1Cl	35.5%
CS(=O)(=O)c1cccc(-c2nnc(NC(=O)c3ccc4ncsc4c3)o2)c1	-2.94%
O=C1CC(N2CCC(c3nc4ccccc4[nH]3)CC2)C(=O)N1c1cccc(F)c1 (stereo not given)	20.2%
CCOC(=O)Cn1c(=NC(=O)CSC(C)=O)sc2cc(F)ccc21	30.8%
Cc1nc(OCc2c(C)noc2C)c2ccccc2n1	-6.1%
Brc1ccc(-c2ccccc2)cc1	27.1%
Cc1ccc(OCC(=O)Nc2ccccc2C(=O)N2CCCC2)cc1	1.03%
Cc1nnsc1C(=O)Nc1ccc(Cl)cc1	-9.77%
Cc1nnsc1S(=O)c1ccc(Cl)cc1 (stereo not given)	-4.16%
Cc1cccc(-c2nc3cc([N+](=O)[O-])ccc3o2)c1	4.61%

Compound	inhibition
COc1ccc(-c2[nH]nc3oc(=O)cc(C)c23)cc1	7.5%
Cc1nc2ncccn2c1-c1csc(Nc2cccc(C(=O)O)c2)n1	-13.4%
CC1CCC(NS(=O)(=O)c2cccc3nsnc23)CC1 (stereo not given)	0.44%
CCC(C(=O)O)n1nnc(-c2ccc(-c3ccc(OC)cc3)cc2)n1 (stereo not given)	28%
CCCCOc1ccc(-c2nnn(CC(=O)Nc3ncc(CC(=O)OCC)s3)n2)cc1	78.8%
COc1cccc(C(=O)/C=C2\NCCc3cc(OC)c(OC)cc32)c1	21.5%
CCN1CCN(C(=O)N(c2ccccc2)c2ccccc2)CC1	-28.4%
NC(=O)CC(NC(=O)Cc1cccc2ccccc12)c1ccc(NCCN2CCCCC2)c([N+](=O)[O-])c1 (stereo not given)	3.25%
OC(COC(c1ccc(F)cc1)c1ccc(F)cc1)CN1CCCC1 (stereo not given)	1.01%
OC1CCCN(CC(O)COC(c2ccc(F)cc2)c2ccc(F)cc2)C1 (stereo not given)	-5%
CCOC(=O)C1(CCOc2ccccc2)CCN(Cc2ccc(O)c(Cl)c2)CC1	63.3%
CN1CCN(NC(=O)c2ccc(Cl)c(S(=O)(=O)Nc3ccc(Cl)cc3)c2)CC1	-0.68%
CCCN(CC(=O)Nc1ccccc1C)C(=O)c1ccc(C(=O)c2ccccc2)cc1	18.4%
COc1ccc(C(=O)N2CCNC(=O)C2CC(=O)Nc2cc(Cl)ccc2OC)cc1 (stereo not given)	0.76%
O=C(Cc1ccc(-n2cccc2)cc1)NC1CCCCCC1	19.9%
CCOC(=O)Cn1cc(/C=C/[N+](=O)[O-])c2ccccc21	72.6%
CCOC(=O)COc1ccccc1/C=N/O	15%
CCC(=O)Nc1cccc(NC(=O)c2ccc(Br)cc2)c1	1.37%
COC(=O)c1cn(NC(=O)c2cccnc2)c(=O)c2ccccc12	-6.97%
COC(=O)c1cn(NC(=O)c2ccncc2)c(=O)c2ccccc12	14.3%
CCCCCCCCCCC(=O)NNC(=O)c1c(O)c2ccccc2n(CC)c1=O	-9.98%
COc1cc(C(=O)NCc2ccc(F)cc2)cc(Cl)c1OC	-11.2%
CCCCn1c(N)c(N(CCOC)C(=O)CCNC(=O)c2ccc(Cl)cc2)c(=O)[nH]c1=O	-12.2%
